Drawing on PubChem BioAssay (NCATS), this text covers Potency for 13 compounds.

Inconclusive results are not listed. Calls of active or inactive are those of the source. Calls follow the shape of the dose curve; as a rule, active = well fitted curve in the direction sought with a large enough effect; inconclusive = small, poorly fitted or top-dose-only effect, or another doubt; inactive = no such curve, though single readings can be large; an effect the other way counts as inactive or inconclusive.

Assay [1] in a line: Quantitative High-Throughput drug screen in 47 multiple myeloma cell lines against the NCATS MIPE library collection: KHM11_PLB cell viability assay (AID 1918962). Also: nearly all actives have a fitted effect of over 35% in size. The gist of the method: (§1)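 Viability readout: CellTiter-Glo luminescence following 5 min room-temperature incubation with reagent. Prior exposure: 48 h, 37C, humidified 5% CO2, 500 cells per well.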
The nature of assay [2]: Quantitative High-Throughput drug screen in 47 multiple myeloma cell lines against the NCATS MIPE library collection: JIM3_ECACC cell viability assay (AID 1918963; also: nearly all actives have a fitted effect of over 35% in size). The gist of the method:
as §1

Assay [3] is described as follows: Quantitative High-Throughput drug screen in 47 multiple myeloma cell lines against the NCATS MIPE library collection: INA6_PLB cell viability assay (AID 1918965; also: nearly all actives have a fitted effect of over 55% in size). Put shortly:
(§2)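 Approved and investigational drugs from MIPE 4.0 were added by pin tool to 500 cells per well. After 48 hours at 37C, ATP-based CellTiter-Glo luminescence indicated remaining viability.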

A short description of assay [4]: Quantitative High-Throughput drug screen in 47 multiple myeloma cell lines against the NCATS MIPE library collection: JJN3_DSMZ cell viability assay (AID 1918966; also: nearly all actives have a fitted effect of over 50% in size). The gist of the method: (§3)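 Primary qHTS used for cherry-picking: cells at 500/well, library compounds for 48 h (37C, 5% CO2), luminescent ATP assay.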
A short description of assay [5]: Quantitative High-Throughput drug screen in 47 multiple myeloma cell lines against the NCATS MIPE library collection: H1112_PLB cell viability assay (AID 1918967; also: nearly all actives have a fitted effect of over 30% in size). Put shortly:
as §3

The nature of assay [6]: Quantitative High-Throughput drug screen in 47 multiple myeloma cell lines against the NCATS MIPE library collection: Karpas25_ECACC cell viability assay (AID 1918968; also: nearly all actives have a fitted effect of over 35% in size). Put shortly:
as §3

Assay [7] is described as follows: Quantitative High-Throughput drug screen in 47 multiple myeloma cell lines against the NCATS MIPE library collection: KMS27_JCRB cell viability assay (AID 1918970). Also: nearly all actives have a fitted effect of over 30% in size. Particulars: KMS27 myeloma cells, CellTiter-Glo ATP viability, 48 h; viability (% of DMSO): at 45.8 µM (top of the series). Put shortly:
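CellTiter-Glo luminescence after 48 h drug exposure at 37 °C; 500 cells/well, 1536-well format, pin-tool compound addition; DMSO = 100%, media-only = 0% viability.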
On the technique in general: In ATP-based viability assays light output follows the ATP content of the culture.

Assay [8] is described as follows: Quantitative High-Throughput drug screen in 47 multiple myeloma cell lines against the NCATS MIPE library collection: KMS12BM_JCRB cell viability assay (AID 1918971). Also: nearly all actives have a fitted effect of over 35% in size. Put shortly: (§4)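 Steps: seed 500 cells per well; pin-transfer MIPE 4.0 library; incubate 48 h at 37C, 5% CO2, humidified; add CellTiter-Glo, 5 min room temperature; read luminescence.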
Assay [9] is described as follows: Quantitative High-Throughput drug screen in 47 multiple myeloma cell lines against the NCATS MIPE library collection: KMS12PE_JCRB cell viability assay (AID 1918972). Also: nearly all actives have a fitted effect of over 30% in size. The gist of the method: as §2
Assay [10] can be described thus: Quantitative High-Throughput drug screen in 47 multiple myeloma cell lines against the NCATS MIPE library collection: KMS20_JCRB cell viability assay (AID 1918973). Also: nearly all actives have a fitted effect of over 45% in size. Put shortly: as §3
A short description of assay [11]: Quantitative High-Throughput drug screen in 47 multiple myeloma cell lines against the NCATS MIPE library collection: KMS26_JCRB cell viability assay (AID 1918975). Also: nearly all actives have a fitted effect of over 45% in size. Put shortly:
as §4

A short description of assay [12]: Quantitative High-Throughput drug screen in 47 multiple myeloma cell lines against the NCATS MIPE library collection: MMM1_PLB cell viability assay (AID 1918976). Also: nearly all actives have a fitted effect of over 35% in size. Put shortly: (§5)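 MIPE 4.0 approved/investigational drugs; 500 cells/well; 48 h 37 °C humidified 5% CO2; CTG luminescence readout; DMSO = 100%, media = 0% viability.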
A short description of assay [13]: Quantitative High-Throughput drug screen in 47 multiple myeloma cell lines against the NCATS MIPE library collection: MOLP8_DSMZ cell viability assay (AID 1918977). Also: nearly all actives have a fitted effect of over 45% in size. The gist of the method: as §5
A short description of assay [14]: Quantitative High-Throughput drug screen in 47 multiple myeloma cell lines against the NCATS MIPE library collection: NCIH929_DSMZ cell viability assay (AID 1918978). Also: nearly all actives have a fitted effect of over 35% in size. Put shortly: as §5
A short description of assay [15]: Quantitative High-Throughput drug screen in 47 multiple myeloma cell lines against the NCATS MIPE library collection: OCIMY1_PLB cell viability assay (AID 1918979). Also: nearly all actives have a fitted effect of over 35% in size. The gist of the method:
as §5

A short description of assay [16]: Quantitative High-Throughput drug screen in 47 multiple myeloma cell lines against the NCATS MIPE library collection: MM1S_ATCC cell viability assay (AID 1918980). Also: nearly all actives have a fitted effect of over 45% in size. The gist of the method:
as §5

A short description of assay [17]: Quantitative High-Throughput drug screen in 47 multiple myeloma cell lines against the NCATS MIPE library collection: MM1R_ATCC cell viability assay (AID 1918981). Also: nearly all actives have a fitted effect of over 35% in size. The gist of the method: as §5
Assay [18] in a line: Quantitative High-Throughput drug screen in 47 multiple myeloma cell lines against the NCATS MIPE library collection: JIM1_ECACC cell viability assay (AID 1918964). Put shortly: as §3
Potency is read from the fitted curve at half-maximal effect.

For `COc1cccc2c1C(=O)c1c(O)c3c(c(O)c1C2=O)C[C@@](O)(C(=O)CO)C[C@@H]3O[C@H]1C[C@H](N)[C@@H](O)[C@H](C)O1`, the Potency is 743 nM (active) in assay [1]; 935 nM (active) in assay [2]; 166 nM (active) in assay [3]; 662 nM (active) in assay [4]; 590 nM (active) in assay [5]; 418 nM (active) in [6]. The Potency was 935 nM (active) in assay [7]; 469 nM (active) in [8]; 2350 nM (active) in [9]; 166 nM (active) in assay [10]; 1480 nM (active) in assay [11]; 469 nM (active) in assay [12]. Further, the Potency in assay [13] was 372 nM (active); in [14], 235 nM (active); in assay [15] it was 1660 nM (active); in [16] it was 66.2 nM (active); in assay [17], 118 nM (active).

Take `O=C(NCc1ccccc1)[C@H](Cc1ccccc1)NC(=O)[C@@H]1O[C@@H]1C(=O)NCCc1ccc(O)cc1`: the Potency result in assay [1], in assay [2], in assay [5] and in assay [14] was “inactive” throughout. The Potency in [18] is 18700 nM (active); in assay [6] it was 23500 nM (active); in assay [9], 23500 nM (active); in assay [12], 20900 nM (active); in [16] it was 1180 nM (active); in assay [17], 10500 nM (active).

As for `COc1cc2ncnc(Nc3cccc(Br)c3)c2cc1OC`, the Potency in [1] was 16600 nM (active); in assay [2], 2640 nM (active); in [3], 3320 nM (active); in assay [4] it was 20900 nM (active); in assay [6], 526 nM (active); in assay [7] it was 23500 nM (active). For the same compound, the Potency is 41.8 nM (active) in assay [8]; 14800 nM (active) in [9]; 743 nM (active) in assay [10]; 16600 nM (active) in assay [11]; 20900 nM (active) in assay [13]; 14.8 nM (active) in [16].

In the case of `c1cncc(CN2CCC(n3ncc4c(N5CCOCC5)nc(-c5ccc6[nH]ccc6c5)nc43)CC2)c1`, the Potency in [1] is 1660 nM (active); in [2] it was 5260 nM (active); in assay [3], 5900 nM (active); in assay [4], 5900 nM (active); in assay [5] it was 13200 nM (active); in assay [6] it was 2350 nM (active). Besides, the Potency in [8] was 13200 nM (active); in assay [10] it was 1180 nM (active); in [11], 4690 nM (active); in [12], 7430 nM (active); in [13], 2960 nM (active); in assay [14] it was 332 nM (active). The Potency was 16600 nM (active) in assay [15], 5900 nM (active) in assay [16] and 5900 nM (active) in [17].

Regarding `CC[C@H]1OC(=O)[C@H](C)[C@@H](O[C@H]2C[C@@](C)(OC)[C@@H](O)[C@H](C)O2)[C@H](C)[C@@H](O[C@@H]2O[C@@H](C)C[C@H](N(C)C)[C@@H]2O)[C@](C)(O)C[C@@H](C)C(=O)[C@H](C)[C@@H](O)[C@]1(C)O`, the Potency result in assay [1], in [2], in [18], in assay [5], in assay [7] and in [9] was “inactive” in each case. Also, the Potency entry in [11], in [13], in assay [14] and in assay [16] was “inactive” each time.

For the compound `C[C@H](NC(=O)C(C#N)=Cc1cccc(Br)n1)c1ccccc1`, the Potency was 2090 nM (active) in [1]; 2090 nM (active) in assay [2]; 1870 nM (active) in [3]; 4180 nM (active) in assay [4]; 2350 nM (active) in assay [5]; 2090 nM (active) in [6]. The Potency was 13200 nM (active) in [7]; 4690 nM (active) in [8]; 16600 nM (active) in assay [9]; 2350 nM (active) in assay [10]; 2350 nM (active) in assay [11]; 7430 nM (active) in assay [12]. Besides, the Potency in assay [13] is 2350 nM (active); in [14] it was 1660 nM (active); in assay [15], 7430 nM (active); in assay [17], 2090 nM (active).

Take `COc1ccc(C[C@@H](C)[C@@H](C)Cc2ccc(OC)c(OC)c2)cc1OC`: the Potency was 148 nM (active) in [1]; 418 nM (active) in assay [2]; 662 nM (active) in assay [3]; 833 nM (active) in assay [4]; 296 nM (active) in [5]; 662 nM (active) in [6]. Also, the Potency is 166 nM (active) in assay [7]; 662 nM (active) in [8]; 372 nM (active) in assay [9]; 2350 nM (active) in [10]; 590 nM (active) in assay [11]; 5900 nM (active) in assay [12]. For the same compound, the Potency is 2960 nM (active) in assay [13], 1870 nM (active) in assay [14] and 1050 nM (active) in [17].

`O=[N+]([O-])c1cn2c(n1)OC[C@@H](OCc1ccc(OC(F)(F)F)cc1)C2`: the Potency entry in assay [1], in assay [2], in [18], in [5], in assay [6] and in assay [9] was “inactive” in each case. For the same compound, the Potency entry in assay [11], in assay [13], in assay [14] and in assay [15] was “inactive” in each case. Moreover, the Potency is 8330 nM (active) in assay [12] and 2640 nM (active) in assay [16].

In the case of `FC(F)c1nc2ccccc2n1-c1nc(N2CCOCC2)nc(N2CCOCC2)n1`, the Potency in assay [1] was 469 nM (active); in assay [2], 372 nM (active); in assay [3], 296 nM (active); in assay [4], 743 nM (active); in assay [6], 93.5 nM (active); in [7], 105 nM (active). Also, the Potency in [8] was 1660 nM (active); in [10], 332 nM (active); in [11] it was 743 nM (active); in [12] it was 526 nM (active); in assay [13], 132 nM (active); in assay [14], 105 nM (active). Moreover, in [17], the Potency is 743 nM (active).

In the case of `COc1ccnc2[nH]cc(C(=O)C(=O)N3CCN(C(=O)c4ccccc4)C[C@@H]3C)c12`, the Potency result in [1], in [2], in assay [3], in assay [5], in assay [6] and in assay [7] was “inactive” each time. Moreover, the Potency entry in [8], in assay [9], in assay [11], in assay [13], in [14] and in assay [15] was “inactive” in each case. In addition, the Potency result in assay [16] and in assay [17] was “inactive” each time. Also, the Potency in assay [4] is 13200 nM (active).

For the compound `N#CC(=Cc1ccc(O)c(O)c1)C(=O)NCc1ccccc1`, the Potency in assay [1] was 9350 nM (active); in assay [2] it was 8330 nM (active); in assay [3], 16600 nM (active); in assay [7], 833 nM (active); in [10] it was 8330 nM (active); in assay [12], 3320 nM (active). For the same compound, in assay [16], the Potency was 26400 nM (active).

As to `CC(=O)C1=C(O)C=C2Oc3c(C(C)=O)c(O)c(C)c(O)c3C2(C)C1=O` (stereo not drawn), the Potency result in [1], in assay [2], in assay [3], in [5], in assay [8] and in assay [14] was “inactive” in each case. The Potency entry in assay [15], in assay [16] and in assay [17] was “inactive” in each case.

Take `NC1=N[C@H]2[C@H](CS[C@H]2CCCCC(=O)O)N1`: the Potency entry in [1], in [2], in [3], in [5], in [6] and in assay [7] was “inactive” throughout. Further, the Potency result in assay [8], in assay [9], in [11], in [13], in assay [14] and in [16] was “inactive” each time.
